Source: PubChem BioAssay
In the library only some 1.9% were active in any assay of this set; here they are far more common.
Yeast superoxide – lowers age-related superoxide in aged yeast cells; superoxide response (% of plate mean), % at 10 µM; 330,000 tested, 0.18% active; S. cerevisiae aged cells, superoxide DHE fluorescence; active compounds read low; AID 2690;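 active = superoxide response under a set limit, about three screen SD below normal, cut at about 65% in these data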;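 also: yeast aged for seven days with compound at 30 °C before DHE staining; 100% = average MFI of all compound-treated wells on the plate with controls excluded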
MCL1-BIM inh – disrupts human MCL1 binding to BIM-BH3 peptide; AID 2057; Q07820; inhibition, % at 10.9 µM; 320,000 tested, 0.68% active; GST-MCL1 / FITC-Bim-BH3 fluorescence polarization;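 active = inhibition above the mean inhibition of all tested compounds plus 3 SD, set per campaign, cut at about 40% in these data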;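 also: 0% = DMSO wells and 100% = unlabeled Bim-BH3 peptide control; higher means more loss of mP so more displacement of Bim peptide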
LANA-H2A inh – blocks KSHV LANA binding to histone H2A/H2B; Q9QR71; cell-free LANA-H2A/H2B peptide, fluorescence polarization; inhibition, % (no concentration beside the values); 320,000 tested, 0.6% active; in the data active = inhibition mostly above about 10%, no sharp cut-off; inactive = mostly below about 6.7%
GLD-1 TGE inh – GLD-1-TGE RNA interaction inhibition (C. elegans); purified GLD-1 + fluorescein TGE RNA, fluorescence polarization; 320,000 tested, 0.44% active; inhibition, % at 5.96 µM; Q17339;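 active = percent inhibition above a per-plate cutoff, the plate mean of test compounds plus 3 SD, cut at about 30% in these data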;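 also: 0% = DMSO wells with GLD-1 and probe and 100% = wells lacking GLD-1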
BCLXL inh – inhibitors of human Bcl-xL | inhibition, % at 10.9 µM | GST-Bcl-xL / FITC-Bim BH3 peptide fluorescence polarization | AID 2129 | 320,000 tested, 0.7% active | Q07817;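 active = inhibition above the mean of all tested compounds plus 3 SD, cutoff set per campaign, cut at about 30% in these data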;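 also: 0% = DMSO wells and 100% = unlabeled Bim-BH3 peptide competitor; inhibitors lower millipolarization by displacing the labeled peptide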
Target sequence (Q07817 whole entry, looked up): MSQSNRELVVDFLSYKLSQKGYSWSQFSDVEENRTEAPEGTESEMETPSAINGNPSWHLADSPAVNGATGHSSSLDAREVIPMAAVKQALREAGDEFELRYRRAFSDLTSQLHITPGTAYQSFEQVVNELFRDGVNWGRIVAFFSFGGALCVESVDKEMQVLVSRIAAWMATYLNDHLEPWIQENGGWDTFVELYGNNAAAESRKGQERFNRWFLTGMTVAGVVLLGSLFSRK
MEX-5 binding – C. elegans MEX-5 TCR-2 RNA binding activity | 300,000 tested, 0.38% active | activity score (negative = inhibition of binding), % at 10 µM | MEX-5/FITC-TCR2 RNA binding, fluorescence polarization; active compounds read low | AID 1832;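 active = inhibition past about -25% in most replicates, and total fluorescence under double the plate's negative control median, limit read from the data; inconclusive = replicates evenly split on the limit, or fluorescence at least double controls; inactive = too little inhibition in most replicates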;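 also: 0% = DMSO and -100% = 5 µM competing unlabeled TCR2 RNA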
Target sequence (Q9XUB2 whole entry, looked up): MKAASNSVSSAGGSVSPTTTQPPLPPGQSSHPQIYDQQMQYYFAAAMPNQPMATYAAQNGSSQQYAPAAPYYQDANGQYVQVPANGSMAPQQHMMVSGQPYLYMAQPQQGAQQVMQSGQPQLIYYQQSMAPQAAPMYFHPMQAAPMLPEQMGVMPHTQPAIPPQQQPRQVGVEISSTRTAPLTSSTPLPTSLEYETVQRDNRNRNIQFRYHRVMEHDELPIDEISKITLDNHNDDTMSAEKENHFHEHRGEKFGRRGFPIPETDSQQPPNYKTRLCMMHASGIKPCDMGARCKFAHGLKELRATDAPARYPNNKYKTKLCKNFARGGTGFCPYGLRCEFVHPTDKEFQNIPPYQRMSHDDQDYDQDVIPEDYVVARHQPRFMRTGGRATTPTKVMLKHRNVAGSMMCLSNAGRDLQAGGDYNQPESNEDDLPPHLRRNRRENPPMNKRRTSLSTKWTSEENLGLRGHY
* = called active by the depositor; ? = inconclusive; nt = no result given; + = active, no number.

SMILES	Yeast superoxide	MCL1-BIM inh	LANA-H2A inh	GLD-1 TGE inh	BCLXL inh	MEX-5 binding
COc1ccc(-c2cc(=O)oc3cc(OCC(=O)NCCN4CCOCC4)ccc23)cc1	115.1	5.8	15.7*	4.1	6.3	1.7
CCNC(=S)Nc1ccc2ncoc2c1	99.4	16.9	31.4*	-1.9	12.4	-4.3
CCN(CC)S(=O)(=O)c1ccc(O)c(C(=O)OCC(=O)NC23CC4CC(CC(C4)C2)C3)c1	94.0	nt	-1.3	2.8	nt	nt
COc1ccccc1NC(=S)N1CCN(C(=O)c2ccco2)CC1	98.1	16.2	15.8*	5.0	0.7	-1.1
O=CC1=C(c2ccccc2)Oc2ccccc2O1	94.7	6.5	-1.6	8.1	2.3	3.1
O=C(Cn1cnc2c(OCc3ccccc3)ncnc21)NCCc1c[nH]c2ccccc12	84.7	nt	nt	1.4	nt	nt
Cc1ccc(NC(=S)N2CCC(O)CC2)c(C)c1	106.2	12.5	4.3	2.9	0.8	-2.0
CC1CC(C)CN(c2nc3c(c(=O)n(C)c(=O)n3C)n2CCSc2ncccn2)C1 (stereo unspecified)	106.8	5.2	21.9*	-4.8	-1.7	1.3
O=C(c1ccc([N+](=O)[O-])cc1)n1nc(-c2ccccc2)nc1NCc1ccc(F)cc1	105.6	36.5	-1.5	23.9	38.2*	0.6
COc1cc(N)ccc1C(=O)O	109.5	0.8	1.2	1.0	3.8	-1.7
COC(=O)CCC(=O)OC1(C)C(=O)C2=CN(CC3CC3)C(c3ccc(OC)cc3)=CC2=C(Br)C1=O (stereo unspecified)	104.2	35.0	4.7	20.7	33.1*	-17.6
COc1ccc(C(=O)NC(CCSC)C(=O)N2CCCCCC2)cc1 (stereo unspecified)	110.9	7.0	30.8*	9.9	6.7	1.5
COCCCNC(=O)Cn1cnc(C(=O)Nc2ccc(C)c(C)c2)n1	104.8	nt	nt	nt	nt	nt
C=CCC[C@@H](Cc1ccc(F)cc1)C(=O)OC[C@@H](Cc1c[nH]c2ccccc12)NC(=O)[C@@H](CC=C)CC(=O)N(CCO)Cc1ccccc1	94.1	nt	+	3.7	nt	nt
O=C(Cc1ccc(F)cc1)Nc1cccc(-c2cn3c(n2)SCC3)c1	111.3	-10.3	+	0.2	-3.3	-0.2
COc1cc(OC)cc(C(C)=O)c1	116.5	0.4	20.5*	3.8	-4.1	-1.1
Cn1cc2cc(NC(N)=S)ccc2n1	108.5	4.3	-3.0	-0.1	-1.6	-3.0
O=C(O)CSc1cc(NS(=O)(=O)c2cccc([N+](=O)[O-])c2)c2ccccc2c1O	nt	nt	nt	nt	nt	-66.1*
O=C(O)CCC(=O)NNc1nc(-c2ccccc2)c2cc(Cl)ccc2n1	104.8	1.6	-4.0	-0.7	4.1	-44.2*
CCC(=O)c1ccc(OC(=O)C2CCN(C3=NS(=O)(=O)c4ccccc43)CC2)cc1	78.8	2.5	nt	1.9	-3.9	nt
CN(Cc1ccon1)C(=O)CC1C(=O)NCCN1Cc1ccc(Cl)c(F)c1 (stereo unspecified)	96.4	34.8	-2.9	24.6	36.4*	-3.9
C[C@H](CCC(=O)O)[C@H]1CC[C@H]2[C@@H]3[C@H](O)C[C@@H]4C[C@H](O)CC[C@]4(C)[C@H]3CC[C@]12C	107.1	7.5	-2.5	2.7	3.1	nt
Cc1cc(N2CCN(C(=O)c3ccco3)CC2)c2ccccc2n1	92.7	2.9	1.4	3.5	-1.4	0.4
CNc1ccccc1	93.7	3.7	0.3	1.1	3.9	nt
NC(=Nc1ccc(N)cc1)C(N)=Nc1ccc(N)cc1	86.0	10.6	-1.6	5.4	7.0	-29.7*
SMILES	Yeast superoxide	MCL1-BIM inh	LANA-H2A inh	GLD-1 TGE inh	BCLXL inh	MEX-5 binding
CCOc1ccc(CCNC(=O)COC(=O)c2ccc[nH]c2=O)cc1OCC	93.6	nt	2.3	0.6	nt	nt
Nc1ccc(Oc2ccccc2F)nc1	87.6	8.3	-3.0	31.9*	14.0	1.1
COCc1c(C(=O)NCCc2ccc(OC(F)F)cc2)oc2ccccc12	106.3	nt	-2.2	6.5	nt	nt
O=[N+]([O-])c1ccc(Nc2ccccc2O)c2nonc12	107.4	nt	-5.4	nt	nt	-35.8*
O=C(O)/C(=C\c1ccc(Cl)c([N+](=O)[O-])c1)c1ccc(S(=O)(=O)N2CCCCC2)s1	101.3	15.2	-1.1	2.3	15.2	-2.6
Cc1cc(C)cc(N(CCC#N)C(=O)COC(=O)C2CCN(c3ccc(C(F)(F)F)cn3)CC2)c1	90.8	-9.9	-0.3	1.7	0.5	1.1
CCC1(C)Cc2ccccc2/C(=C/C(=O)N2CCCCC2)N1 (stereo unspecified)	100.6	31.2	1.0	12.5	31.3*	-1.3
Oc1cc2c(cc1O)C1c3ccc(O)c(O)c3OCC1(O)C2 (stereo unspecified)	106.9	77.5*	2.3	34.9*	34.2*	nt
CC(C)NC(=O)c1cc(-c2ccco2)nn1-c1ccc(Cl)cc1	105.3	18.3	0.5	-0.4	6.3	0.2
CN(C)CCCOc1ccc(Cl)cc1Br	104.6	3.3	1.1	-2.2	6.2	-1.8
Cc1ccc(NC(=O)CCSc2nnc(C)o2)cc1	94.8	-3.3	-2.3	-1.1	6.1	-2.5
S=C1CCSc2ccc(Cl)cc2N1	nt	nt	nt	nt	nt	0.2
CN(CC#CC(O)(c1ccccc1)c1ccccc1)C(C)(C)C	65.4*	10.5	0.6	-1.1	4.3	nt
CN(C)S(=O)(=O)c1cccc(N=C2NN=C(c3ccccc3)CS2)c1	76.6	0.1	44.1*	3.2	5.6	nt
COc1ccc(C2C(C(=O)N3CCN(C)CC3)c3cc(OC)c(OC)cc3C(=O)N2C)cc1 (stereo unspecified)	89.1	4.3	+	-3.5	6.1	0.6
C=CCC[C@@H](Cc1ccc(F)cc1)C(=O)OCCNC(=O)[C@@H](CC=C)CC(=O)N[C@@H](CO)Cc1ccccc1	92.9	nt	25.7*	-1.1	nt	nt
Cc1ccc(-c2nnc(Nc3ccc(CC(N)=O)cc3)c3ccccc23)cc1S(=O)(=O)NCCO	91.5	3.3	0.6	2.1	0.9	2.2
CC(C(=O)N1CCc2ccccc21)N1CCN(S(=O)(=O)c2cccc(C(F)(F)F)c2)CC1 (stereo unspecified)	93.7	6.0	nt	7.9	3.2	nt
CC(C)Oc1ccc(S(=O)(=O)N2CCOCC2)cc1NC(=O)CC1OC(=O)c2ccccc21 (stereo unspecified)	93.5	-20.4	16.0*	1.7	-16.6	1.9
